± gives the standard deviation of the averaged measurements.

Compound in the assay: CCC/C=C/C=O [trans-2-hexenal]
Put plainly: control-subtracted net OSN firing rate; higher = stronger neuronal activation. The following applies: odorant dilution (vol/vol): 1/100. As for the experimental part:
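Single sensillum recordings from olfactory sensory neurons. The neurons sit in the maxillary palp or antennal sensilla of D. melanogaster (wild type, mutants, or at1 empty-neuron lines expressing Or42a homologs or the A181D S307P mutant) and of four Scaptomyza species. Each odorant was given as a 1 s pulse from 20 µl loaded on filter paper at 1:100 vol/vol, diluted in mineral oil (γ-hexalactone in DMSO). Spikes were counted in a 0.5 s window starting 0.2 s after onset, background was subtracted, the count was doubled, and the mean solvent-control response was subtracted.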
As to S. pallida pb3a-like, the “control-subtracted net OSN firing rate” value was 109 ± 24 spikes/s.
As to S. flava pb1a-like, the “control-subtracted net OSN firing rate” value came out at 152 ± 26 spikes/s.
In the case of S. hsui pb2a-like it was 10 ± 12 spikes/s.
S. hsui pb3b-like: the “control-subtracted net OSN firing rate” value was -5 ± 4.2 spikes/s.
For the target S. pallida pb2b-like, the “control-subtracted net OSN firing rate” value was 6.67 ± 10 spikes/s.
As for Or67dGal4, UAS-Sfla Or42a3 at1, the “control-subtracted net OSN firing rate” value stood at 144 ± 32 spikes/s.
As for S. montana pb2a-like, the “control-subtracted net OSN firing rate” value came out at 1 ± 8.5 spikes/s.
In the case of S. hsui pb1b-like it was -16.3 ± 10 spikes/s; in that of Canton-S (D. melanogaster) pb1a, 124 ± 31 spikes/s; in that of S. montana pb1a-like, 145 ± 34 spikes/s.
As for Canton-S (D. melanogaster) pb3b, the “control-subtracted net OSN firing rate” value is -0.833 ± 5.7 spikes/s.
In the case of S. hsui pb1a-like it was 115 ± 18 spikes/s; in that of S. montana pb2b-like, 5.67 ± 5.1 spikes/s; in that of S. pallida pb1b-like, -6.67 ± 7.2 spikes/s.
In the case of S. flava pb2b-like, the “control-subtracted net OSN firing rate” value turned out to be 15 ± 14 spikes/s.
Regarding Or67dGal4, UAS-Sfla Or42a2 at1, the “control-subtracted net OSN firing rate” value worked out at 3.14 ± 12 spikes/s.
In the case of S. pallida pb2a-like it was 8.33 ± 6 spikes/s; in that of S. flava pb2a-like, 1.67 ± 6.6 spikes/s.
In the case of Canton-S (D. melanogaster) pb2b it was 0.857 ± 11 spikes/s.
In the case of S. flava pb3b-like, the “control-subtracted net OSN firing rate” value was 26 ± 42 spikes/s.
Consider Or67dGal4, UAS-Spal Or42a at1, for which the “control-subtracted net OSN firing rate” value was found to be 205 ± 10 spikes/s.
In the case of Or67dGal4, UAS-Dmel Or42a at1 it was 110 ± 52 spikes/s.
In the case of S. flava pb1b-like it was -17.7 ± 8.2 spikes/s; in that of S. flava pb3a-like, -3.33 ± 9.6 spikes/s; in that of Or67dGal4, UAS-Sfla Or42a4 at1, 179 ± 43 spikes/s.
For the target Canton-S (D. melanogaster) pb1b, the “control-subtracted net OSN firing rate” value was -5.33 ± 9 spikes/s.
In the case of S. pallida pb3b-like, the “control-subtracted net OSN firing rate” value is -10 ± 14 spikes/s.
In the case of S. montana pb3a-like it was 3 ± 5.5 spikes/s.
As to S. hsui pb2b-like, the “control-subtracted net OSN firing rate” value came to 15 ± 15 spikes/s.
Regarding S. hsui pb3a-like, the “control-subtracted net OSN firing rate” value is 147 ± 24 spikes/s.
For the target Canton-S (D. melanogaster) pb2a, the “control-subtracted net OSN firing rate” value came out at 4.86 ± 9.6 spikes/s.
With S. montana pb3b-like, the “control-subtracted net OSN firing rate” value stood at 8.33 ± 8.7 spikes/s.
As for S. montana pb1b-like, the “control-subtracted net OSN firing rate” value was -11.3 ± 8.9 spikes/s.
For the target S. pallida pb1a-like, the “control-subtracted net OSN firing rate” value came to 103 ± 25 spikes/s.
With Canton-S (D. melanogaster) pb3a, the “control-subtracted net OSN firing rate” value turned out to be 0.167 ± 5.6 spikes/s.
